One assay deals with Staphylococcus aureus. The conditions noted are these: Concentration 32 ug.mL-1; ASSAY_TEST Inhibition of Bacterial Growth; detection method Absorption (OD600); MEDIA CAMHB; plate type 384well; NBS; CORNING #3640; time 18 hr.
Another assay relates to Escherichia coli. The conditions noted are these: Concentration 32 ug.mL-1; ASSAY_TEST Inhibition of Bacterial Growth; detection method Absorption (OD600); MEDIA CAMHB; plate type 384well; NBS; CORNING #3640; time 18 hr.

The values below come from ChEMBL document CHEMBL4513143, “CO-ADD screening of University of Natural Resources and Life (Austria) compounds”.

Structures are written as SMILES. Measured potencies and affinities stand elsewhere.

As a reminder, the Inhibition is the change of the read-out against control, counted positive when it falls. A higher Inhibition goes with a response far below the control. With `[N-]=[N+]=NC[C@H]1OC(O)[C@@H](O)[C@@H]1O` (some centres not stated), the figures for the Inhibition in the assay on Staphylococcus aureus and with Escherichia coli were 29.31% and 18.39%, respectively.
